In the supplement of paper PMC10981050:
Where a name gives a salt, the structure may show the parent alone.

These molecules were tested on MOLM14 (assay: cell viability relative to vehicle control; higher = less cytotoxic). Conditions: 10 µM; SRSF2 genotype: SRSF2 P95H/wt.
Outline: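 After removal of identity-inconsistent compounds, the Selleck bioactive, kinase and epigenetic probe libraries were screened on CRISPR-edited mutant clones and isogenic wild-type clones of four leukaemia lines. Plates were 384-well, each well holding 2000 cells in 50 µL medium and receiving a single 10 µM acoustically dispensed dose. CellTiter-Glo luminescence was read 48 h later, after the supernatant was taken off. Genedata Screener was used to express viability as percent of the on-plate vehicle control.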
For `OCC(O)C(O)C(O)C(O)CO` (stereo unspecified) [Allitol], the cell viability was 108%.
`CCCCC[C@](C)(O)/C=C/[C@@H]1[C@@H](C/C=C\CCCC(=O)O)[C@@H](O)C[C@H]1O` [Carboprost] gave a cell viability of 78.8%.
Work on `Cc1cc(C)nc(NS(=O)(=O)c2ccc(NC(=S)NC(=O)COc3ccc(Br)cc3Cl)cc2)n1` yielded a cell viability of 83.5%.
`Cc1nc2cc(F)c(F)cc2n1-c1cncc(Nc2ccc(C(F)(F)F)cc2)n1` gave a cell viability of 11.7%.
Molecule `NC(=O)N/N=C/c1ccc([N+](=O)[O-])o1` [Nitrofurazone (Nitrofural)] has a cell viability of 96.8%.
`COc1ccc2cc([C@H](C)C(=O)O)ccc2c1` [Naproxen Sodium] showed a cell viability of 98.6%.
For `C[C@H]1O[C@@H](n2cc(F)c(=O)[nH]c2=O)[C@H](O)[C@@H]1O` [Doxifluridine], the cell viability was 96.5%.
`Clc1cccc(Cl)c1NC1=NCCN1` [Clonidine hydrochloride (Catapres)] gave a cell viability of 89.2%.
In the case of `Cc1ccc(-c2nn(C(C)(C)C)c3ncnc(N)c23)cc1`, the cell viability is reported as 58.6%.
In the case of `CC(=O)OCCc1ccc(O)c(O)c1` [Hydroxytyrosol Acetate], the cell viability is reported as 95.7%.
With `CCCCCCCC(=O)N[C@H](CN1CCCC1)[C@H](O)c1ccc2c(c1)OCCO2` [Eliglustat (Tartrate)] the cell viability was 90%.

Same assay, conditions: 10 µM; SRSF2 genotype: SRSF2 wt/wt
`CC1(C)CCC[C@](C)([C@H]2CC[C@]3(C)[C@@H]2[C@H](O)C[C@@H]2[C@@]4(C)CC[C@H](O)C(C)(C)[C@@H]4[C@@H](O)C[C@]23C)O1` [Panaxatriol] was tested, and the cell viability was 103%.
Work on `COc1cc2c(cc1OC)[C@@H]1Cc3ccc(OC)c(OC)c3CN1CC2` [Tetrahydropalmatine hydrochloride] yielded a cell viability of 101%.
Molecule `CCCCCCCCOc1ccccc1C(=O)Nc1ccc(C(=O)OCC[N+](C)(CC)CC)cc1` [Otilonium Bromide] has a cell viability of 89%.
Work on `CC(CCc1ccccc1)NCC(=O)c1ccc(O)c(C(N)=O)c1` (stereo unspecified) [Labetalone hydrochloride] yielded a cell viability of 104%.
`COC1(c2sc3c(N4CCOCC4)nc(-c4cnc(N)nc4)nc3c2C)COC1` gave a cell viability of 24.1%.
`CC(=O)N1CCN(c2ccc(OCC3COC(Cn4ccnc4)(c4ccc(Cl)cc4Cl)O3)cc2)CC1` (stereo unspecified) [Ketoconazole] gave a cell viability of 26.2%.
In the case of `CC(C)=CCOc1ccc(/C=C/C(=O)c2ccc(OCC=C(C)C)cc2OCC(=O)O)cc1` [Sofalcone], the cell viability is reported as 94.5%.
Work on `CC(C)=CCC[C@](C)(O[C@@H]1O[C@H](CO)[C@@H](O)[C@H](O)[C@H]1O)[C@H]1CC[C@]2(C)[C@@H]1[C@H](O)C[C@@H]1[C@@]3(C)CC[C@H](O)C(C)(C)[C@@H]3[C@@H](O[C@@H]3O[C@H](CO)[C@@H](O)[C@H](O)[C@H]3O[C@@H]3O[C@@H](C)[C@H](O)[C@@H](O)[C@H]3O)C[C@]12C` [Ginsenoside Re] yielded a cell viability of 106%.
`CC(=O)c1cc2c(o1)C(=O)c1ccccc1C2=O` [Napabucasin] showed a cell viability of 0.39%.
For `C/C=C(\C)C(=O)OC1c2c(ccc3ccc(=O)oc23)OC(C)(C)C1OC(=O)/C(C)=C/C` (stereo unspecified) [Praeruptorin B], the cell viability was 94.7%.
In the case of `CN(C)CCCNC(=O)c1ccc(-c2cc(O)c3ncccc3c2)cc1`, the cell viability is reported as 24.9%.
For `O=c1ncccn1[C@@H]1O[C@H](CO)[C@@H](O)[C@H]1O` [Zebularine], the cell viability was 89.7%.
Molecule `C/C=C(/C)C(=O)OC(C)(C)[C@@H]1Cc2c(ccc3ccc(=O)oc23)O1` [Columbianadin] has a cell viability of 98.4%.
Work on `CCc1c(C(=O)NCCc2ccc(N3CCCCC3)cc2)[nH]c2ccc(Cl)cc12` yielded a cell viability of 102%.
Molecule `COc1cccc(-c2cc(=O)c3ccccc3o2)c1N` has a cell viability of 109%.
`CC/C=C(\C(=O)N[C@@H]1C(=O)N2C(C(=O)OCOC(=O)C(C)(C)C)=C(COC(N)=O)CS[C@H]12)c1csc(N)n1` [Cefcapene Pivoxil Hydrochloride] gave a cell viability of 105%.
`CO/N=C(\C(=O)N[C@@H]1C(=O)N2C(C(=O)OCOC(=O)C(C)(C)C)=C(/C=C\c3scnc3C)CS[C@H]12)c1csc(N)n1` [Cefditoren pivoxil] gave a cell viability of 103%.
`COc1cc2c(=O)c(-c3ccc(O)cc3)coc2cc1O` [Glycitein] was tested, and the cell viability was 98.1%.
Molecule `S=c1nc[nH]c2nc[nH]c12` [6-Mercaptopurine (6-MP) Monohydrate] has a cell viability of 71.8%.
For `COc1ccccc1C(=O)Nc1cc2c(cc1N1CCCC1)n(C)c(=O)n2C`, the cell viability was 83.4%.
`C[C@H]1[C@H](C)CC[C@]2(C(=O)O[C@@H]3O[C@H](CO[C@@H]4O[C@H](CO)[C@@H](O[C@@H]5O[C@H](C)[C@H](O)[C@@H](O)[C@H]5O)[C@H](O)[C@H]4O)[C@@H](O)[C@H](O)[C@H]3O)CC[C@]3(C)C(=CC[C@@H]4[C@@]5(C)C[C@@H](O)[C@H](O)[C@@](C)(CO)[C@@H]5CC[C@]43C)[C@H]12` [Asiaticoside] gave a cell viability of 103%.
For `O=C1N=C(N2CCOCC2)CN1c1ccc(Cl)cc1`, the cell viability was 104%.
Molecule `Cc1ncc(COP(=O)(O)O)c(C=O)c1O` [Pyridoxal phosphate] has a cell viability of 106%.
Work on `COc1c(N2C[C@@H]3CCCN[C@@H]3C2)c(F)cc2c(=O)c(C(=O)O)cn(C3CC3)c12` [Moxifloxacin] yielded a cell viability of 96.4%.
`C=CC(=O)Nc1cccc(Nc2nc(Nc3ccc(OCCOC)cc3)ncc2F)c1` showed a cell viability of 6.93%.
For `COC(=O)N[C@H](C(=O)N1CCC[C@H]1c1ncc(-c2ccc(-c3ccc(-c4cnc([C@@H]5CCCN5C(=O)[C@@H](NC(=O)OC)C(C)C)[nH]4)cc3)cc2)[nH]1)C(C)C` [Daclatasvir Digydrochloride], the cell viability was 77.9%.
In the case of `Cc1coc2c1C(=O)C(=O)c1c-2ccc2c(C)cccc12` [Tanshinone I], the cell viability is reported as 48.3%.
`CC(C)=CCCC(C)=CCCC(C)=CCCC(C)=CCC1=C(C)C(=O)c2ccccc2C1=O` [Vitamin K2] showed a cell viability of 101%.
`C=CC(=O)N1CCC(Oc2cc3c(Nc4ccc(Cl)c(Cl)c4F)ncnc3cc2OC)CC1` [Poziotinib (HM781-36B)] gave a cell viability of 58%.
Work on `OCC(O)C(O)C(O)C(O)CO` (stereo unspecified) [Allitol] yielded a cell viability of 103%.
`CCCCC[C@](C)(O)/C=C/[C@@H]1[C@@H](C/C=C\CCCC(=O)O)[C@@H](O)C[C@H]1O` [Carboprost] was tested, and the cell viability was 99.7%.
`Cc1cc(C)nc(NS(=O)(=O)c2ccc(NC(=S)NC(=O)COc3ccc(Br)cc3Cl)cc2)n1` showed a cell viability of 91.1%.
`Cc1nc2cc(F)c(F)cc2n1-c1cncc(Nc2ccc(C(F)(F)F)cc2)n1` gave a cell viability of 2.75%.
`NC(=O)N/N=C/c1ccc([N+](=O)[O-])o1` [Nitrofurazone (Nitrofural)] gave a cell viability of 99.5%.
Molecule `COc1ccc2cc([C@H](C)C(=O)O)ccc2c1` [Naproxen Sodium] has a cell viability of 102%.
With `C[C@H]1O[C@@H](n2cc(F)c(=O)[nH]c2=O)[C@H](O)[C@@H]1O` [Doxifluridine] the cell viability was 105%.
For `Clc1cccc(Cl)c1NC1=NCCN1` [Clonidine hydrochloride (Catapres)], the cell viability was 103%.
`Cc1ccc(-c2nn(C(C)(C)C)c3ncnc(N)c23)cc1` showed a cell viability of 85.9%.
`CC(=O)OCCc1ccc(O)c(O)c1` [Hydroxytyrosol Acetate] showed a cell viability of 103%.
`CCCCCCCC(=O)N[C@H](CN1CCCC1)[C@H](O)c1ccc2c(c1)OCCO2` [Eliglustat (Tartrate)] showed a cell viability of 99.9%.
